# Laboratory results reported in PubChem BioAssay (EPA / NIEHS).
# Active and inactive are the calls of the source. The calls were made as follows: active = hit-call score of the fitted dose curve at least 0.9, where 1 is the maximum; inactive = score below 0.9.
# Read-out: Interleukin-1 alpha (IL1a), IL1A (gene 3552)
# Assay: BSK_KF3CT_IL1a: BioMAP Diversity Plus: KF3CT Assay for Interleukin-1 alpha (IL1a) Biomarker Activity (AID 2283070)
# Settings: primary human keratinocytes with fibroblasts; actives raise or lower the signal
# Method: BSK_KF3CT is a cell-based, multiplexed-readout assay that uses keratinocytes and foreskin fibroblasts, a human skin primary cell co-culture, with measurements taken at 24 hours after chemical dosing in a 96-well plate.BSK_KF3CT_IL1a is an assay component measured in the BSK_KF3CT assay. It measures IL-1a antibody related to regulation of gene expression using ELISA technology.Data from the assay component BSK_KF3CT_IL1a was analyzed into 1 assay endpoint. This assay endpoint, BSK_KF3CT_IL1a, was analyzed with bidirectional fitting relative to DMSO as the negative control and baseline of activity. Using a type of binding reporter, gain or loss-of-signal activity can be used to understand changes in the signaling as they relate to the gene IL1A. Furthermore, this assay endpoint can be referred to as a primary readout, because this assay has produced multiple assay endpoints where this one serves a signaling function. To generalize the intended target to other relatable targets, this assay endpoint is annotated to the cytokine intended target family, where the subfamily is interleukins.
# The levels of cell surface (or secreted, indicated by the prefix "s") biomarker endpoints were measured by ELISA. Overt cytotoxicity to cells in confluent adherent cultures (all systems other than the BT system) was assessed by measuring total protein levels using sulforhodamine B (SRB) staining in parallel cultures at the time of biomarker measurements, indicated as SRB endpoints. For proliferation assays for adherent cell types, individual cell types are cultured at sub-confluence and relative cell numbers quantified by SRB staining at time points optimized for each system (48 h: 3C and CASM3C systems; 72 h: BT and HDF3CGF systems; 96 h: SAg system). SRB was performed by staining cells with 0.1% SRB after fixation with 10% TCA and reading wells at 560 nm.Viability and proliferation of PBMC (T cells) was quantified by Alamar Blue reduction for the SAg and BT systems. For PBMC viability (referred to as PBMC Cytotoxicity within the assay endpoint names), cells were plated (75,000/well in a 96-well plate) and then chemical samples added for 1 h before addition of activators, SEB and TSST-1 (20 ng/mL final concentration each). Cells were incubated for 90 h. Then, Alamar Blue (20 uL/well) (Invitrogen, Cat DAL1100) was added for 6 h, and the plates were read with a fluorescence microplate reader at 546/580 nm (excitation/emission). For PBMC proliferation, cells were plated and activated as above but incubated for only 16 h prior to addition of Alamar Blue. Plates were read after 6 h.
SMILES,outcome,AC50
CCOC(=O)COc1ccc2c(c1)CC(NCC(O)c1cccc(Cl)c1)CC2 (stereo not given),inactive,
O=c1[nH]c2ccc(S(=O)CCN3CCC(Cc4ccc(F)cc4)CC3)cc2o1 (stereo not given),inactive,
CNS(=O)(=O)c1cc(C(=O)N2CCC(CCN3C4CCC3CC(n3c(C)nc5ccccc53)C4)(c3cccc(F)c3)CC2)c(Cl)cc1F (stereo not given),inactive,
CC[C@H](C)C(=O)O[C@H]1C[C@@H](C)C=C2C=C[C@H](C)[C@H](CC[C@@H]3C[C@@H](O)CC(=O)O3)[C@H]21,,33.5 µM (active)
CC(C)=CCC/C(C)=C/CO,inactive,
CCCCCCCCCCCCCCCO,inactive,
CC[C@H]1CC[C@H](NCc2cc3c(cc2OC)[C@H]2C[C@H]2C(=O)N3C)[C@H](c2ccccc2)N1,inactive,
O=C1CCC(N2C(=O)c3ccccc3C2=O)C(=O)N1 (stereo not given),inactive,
O=C(NS(=O)(=O)/C=C/c1ccccc1)c1ccc(F)cc1Cl,inactive,
CCCCC(CC)COC(=O)CCCCCCCCC(=O)OCC(CC)CCCC (stereo not given),inactive,
CC(C)CCO,inactive,
COc1ccc(/C=C/S(=O)(=O)NC(=O)c2ccc(C)cc2Cl)cc1,,8.09 µM (active)
Clc1nc(Cl)c(Cl)c(Cl)c1Cl,inactive,
Cc1ccc(C)c(O)c1,inactive,
COCCOCCOCCOC,inactive,
CC[C@H]1OC(=O)[C@H](C)[C@@H](O[C@H]2C[C@@](C)(OC)[C@@H](O)[C@H](C)O2)[C@H](C)[C@@H](O[C@@H]2O[C@H](C)C[C@H](N(C)C)[C@H]2O)[C@](C)(O)C[C@@H](C)C(=O)[C@H](C)[C@@H](O)[C@]1(C)O,inactive,
CCCN(C1CCN(C(=O)C2CCNCC2)CC1)[C@@H]1CCc2ccc(OC)cc2C1,inactive,
CN(C)c1ccc(N=NS(=O)(=O)O)cc1,inactive,
NC(=O)NO,inactive,
CCC(C)(C)C(=O)O[C@H]1C[C@@H](C)C=C2C=C[C@H](C)[C@H](CC[C@@H]3C[C@@H](O)CC(=O)O3)[C@H]21,,34.9 µM (active)

SMILES,outcome,AC50
Cc1ccc(N)cc1O,inactive,
CCOCCO,inactive,
Nc1cccc(N)c1,inactive,
C[C@](N)(Cc1ccc(O)c(O)c1)C(=O)O,inactive,
CC(C)=CCCC(C)CCO (stereo not given),inactive,
CCN(C(=O)c1cc(C)cc(OC[C@H](C)Nc2ccncc2)c1)C(C)C,inactive,
O=C(O)c1cc(N=Nc2ccc(S(=O)(=O)Nc3ccccn3)cc2)ccc1O,inactive,
Oc1ccc2c(c1)-c1ccccc1C2,inactive,
Cc1[nH]cnc1C[C@H]1CCc2c(C)c3ccccc3n2C1=O,inactive,
COc1ccc2sc(C(=O)Nc3nnn[nH]3)c(OC(C)C)c2c1,,19.9 µM (active)
CC(C)c1cccc(C(C)C)c1N1C(=O)c2ccc(O)cc2C1=O,,30.9 µM (active)
O=C(CCCCCCCCc1cccnc1)N1CCC(C=C(c2ccccc2)c2ccccc2)CC1,,16.9 µM (active)
Cc1ccc(O)cc1,inactive,
CCOC(=O)CC(CC(=O)OCC)(OC(C)=O)C(=O)OCC,inactive,
CC(=O)OC[C@H]1O[C@@](COC(C)=O)(O[C@H]2O[C@H](COC(C)=O)[C@@H](OC(C)=O)[C@H](OC(C)=O)[C@H]2OC(C)=O)[C@@H](OC(C)=O)[C@@H]1OC(C)=O,inactive,
CCn1nc(Cc2ccccc2)cc1C1CCN(C[C@H]2C[C@H](N(C)[C@@H](C(=O)O)C(C)C)C[C@@H]2c2cccc(F)c2)CC1,inactive,
CC1=CC(=O)CC(C)(C)C1,inactive,
COc1cccc(-c2ccc(/C=C\CN3CCCCCC3)cc2Cl)c1,,29 µM (active)
O=C(O)c1cccc(N(Cc2cccnc2)c2ccc(OC(F)F)c(OC(F)F)c2)c1,inactive,
COCCOc1cc2cc(C(=O)NC3CCN(C(C)C)CC3)n(CC(=O)Nc3ccc(Cl)cn3)c2cn1,inactive,
